Source: PubChem BioAssay
Most compounds without a hit are left out; they make up all but 4.3% or so of the library.
HSF1 inh – HSF1 inhibition. activity change, negative = inhibition, % at 7.5 µM (by protocol). actives 0.77% (n = 300,000). AID 2098. NIH3T3-HGL HSE-luciferase, MG132-induced, luminescence 8 h; hits give low values;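 active = more than half of replicate wells show activity change below -50%, luminescence cut by over half; inconclusive = some wells, but at most half, below -50%; inactive = no replicate well below -50%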;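 also: luciferase reports HSF-1 transcriptional activity via heat shock element; 0% = median of DMSO wells and -100% = zero luminescence signal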
esBAF inh – SWI/SNF esBAF complex inhibition; mouse ES cells, Bmi1-luciferase knock-in reporter, 24 h; 100% = twice the neutral-well signal; reporter increase, % at 12.5 µM; actives 2% (n = 350,000); in the data active = activation above about 40%; inconclusive = no clear call, values can overlap the other calls;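 also: 0% = median of the plate's neutral control wells and 100% = double that signal; a rise in the Bmi1 reporter signal indicates esBAF inhibition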
SMARCA2 activ – activators of SMARCA2 function | MG213 cells, MMTV-luciferase reporter, dexamethasone, overnight | AID 652017 | actives 1% (n = 370,000) | activation, % at 9.1 µM; in the data active = activation above about 7.8%;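 also: 0% = vehicle wells and 100% = reference activator wells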
Wnt act – activates Wnt/beta-catenin signaling in a reporter cell assay | actives 1.2% (n = 300,000) | activator, plate reader | AID 743398 | activation, % at 9.35 µM; in the data active = activation above about 30%, passing the limit was not always enough; inconclusive = no clear call, values can overlap the other calls;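 also: 0% = neutral control wells and 100% = positive control wells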
MITF TRPM1 HTS – increases MITF-driven TRPM1 promoter luciferase signal | actives 0.75% (n = 300,000) | activation, % at 12.5 µM | SK-MEL-5 TRPM1-promoter luciferase, 24 h; % of positive control, neutral wells = 0;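 active = mean activation of at least 80% with every replicate also reaching 80%; inconclusive = mean reaches 80% but some replicate falls short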;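 also: 0% = neutral control wells and 100% = parthenolide positive control wells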
HSF1 activator – increases HSF-1 driven luciferase reporter signal. actives 1.7% (n = 300,000). NIH3T3-HGL HSF-1 luciferase reporter, MG132, 8 h; 100% = twice DMSO control signal. activation, % at 9 µM. AID 504408;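 active = mean replicate activation of at least 50% with a set share of replicates each reaching 50%; inconclusive = only one of those two conditions met; inactive = mean below 50% and too few replicates reaching it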;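 also: 0% = median of the neutral control wells and 100% = twice that signal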
The depositor's hits bear a star.

For CN(C)C(=O)/C(=C/c1cn(-c2ccccc2)nc1-c1cccc([N+](=O)[O-])c1)NC(=O)c1ccccc1 the results were HSF1 inh -10, esBAF inh -5, SMARCA2 activ -2, Wnt act 56*, MITF TRPM1 HTS -13 and HSF1 activator 10.
Screening COC(=O)C1C(=O)c2c([nH]c(C(=O)OC3CCCCCC3)c2C)CC1C (stereo not given) returned HSF1 inh 14, esBAF inh 11, SMARCA2 activ 3, Wnt act 16, MITF TRPM1 HTS 87* and HSF1 activator 30.
COC(=O)c1cn(NC(=O)C2CCC(C)CC2)c(=O)c2ccccc12 (stereo not given) was read as HSF1 inh 33, esBAF inh 5, SMARCA2 activ -2, Wnt act 1 and HSF1 activator 81*.
`O=C(C[C@@H]1C[C@H]2c3cc(NC(=O)CC4CC4)ccc3O[C@H]2[C@H](CO)O1)NCc1ccccc1` gave esBAF inh -4.
Screening Cc1cc2c(c(/C=C/C(=O)c3ccccc3)c1)OC1(C=C2)Oc2ccccc2C(=O)N1C (stereo not given) returned HSF1 inh 46, SMARCA2 activ 2, Wnt act 3, MITF TRPM1 HTS -39 and HSF1 activator 74*.
O=C(Cc1cccs1)NCc1cccc(CNC(=O)Cc2cccs2)c1 was read as HSF1 inh 11, esBAF inh -6, SMARCA2 activ 0, Wnt act -1, MITF TRPM1 HTS 18 and HSF1 activator 19.
Screening COc1ccc(/C=C/c2ccc3cccc(O)c3n2)c(OC)c1OC returned HSF1 inh 41, esBAF inh 84*, SMARCA2 activ -6, Wnt act 57*, MITF TRPM1 HTS 17 and HSF1 activator 42.
C[C@@H]1CN([C@@H](C)CO)C(=O)Cc2cc(NC(=O)CCCN(C)C)ccc2O[C@@H]1CN(C)S(=O)(=O)c1cccs1 was read as esBAF inh 2.
For Cc1cccc(-c2cnn(-c3ccccc3)c2N)c1 the results were HSF1 inh 38, esBAF inh 56*, SMARCA2 activ 1, Wnt act 24, MITF TRPM1 HTS inconclusive and HSF1 activator 38.
`COCCNC(=O)CSC1=N/C(=C/c2ccc(Cl)c(Cl)c2)C(=O)N1c1ccccc1F` gave HSF1 inh -61*, SMARCA2 activ -3, Wnt act -6, MITF TRPM1 HTS 5 and HSF1 activator -69.
`C[C@@H]1CCCCO[C@@H](CN(C)C(=O)Nc2ccc3c(c2)OCO3)[C@H](C)CN([C@H](C)CO)C(=O)c2cc(NS(=O)(=O)c3ccc(F)cc3)ccc2O1` gave esBAF inh 3.
Screening Cc1ccc(N2CC(C(=O)NC3CC3)CC2=O)cc1Cl (stereo not given) returned HSF1 inh -6, esBAF inh -8, SMARCA2 activ -2, Wnt act -1, MITF TRPM1 HTS -8 and HSF1 activator 20.
COc1ccccc1-c1cn(CC[C@@H]2CC[C@H](NC(=O)CCN3CCCCC3)[C@@H](CO)O2)nn1 was read as esBAF inh 1.
`CC(=O)N(C)c1ccc(OCC(O)Cn2c3ccc(Cl)cc3c3cc(Cl)ccc32)cc1` (stereo not given) gave HSF1 inh 38, esBAF inh -9, SMARCA2 activ -4, Wnt act -13, MITF TRPM1 HTS -1 and HSF1 activator 59*.
Cc1ccccc1NS(=O)(=O)c1ccc(F)cc1 was read as HSF1 inh 3, esBAF inh 0, SMARCA2 activ -3, Wnt act -2, MITF TRPM1 HTS -14 and HSF1 activator -1.
Screening COc1ccc(/C=C/C(=O)c2ccccc2O)cc1 returned HSF1 inh 16, esBAF inh 87*, MITF TRPM1 HTS 141* and HSF1 activator 21.
For Cc1ccc(C(=O)Nc2cccnc2)cc1C the results were esBAF inh 46*, SMARCA2 activ 4 and Wnt act 1.
C[C@H](CO)N1C[C@H](C)[C@H](CN(C)S(=O)(=O)c2ccc(F)cc2)Oc2ccc(NS(=O)(=O)c3ccc(Cl)cc3)cc2C1=O was read as esBAF inh -12.
`CC(=O)Nc1ccc2c(c1)C(=O)N(C)[C@H]1CC[C@H](CC(=O)NCc3ccccc3)O[C@@H]1CO2` gave esBAF inh -2.
Screening Nc1ccc(Cl)c(-c2nc3ncccc3o2)c1 returned HSF1 inh -1, esBAF inh inconclusive, SMARCA2 activ 2, Wnt act -4, MITF TRPM1 HTS 38 and HSF1 activator -5.
`COc1cccc(NC(=O)c2ccc(C(=O)c3ccccc3)o2)c1` gave HSF1 inh 9, esBAF inh 38, SMARCA2 activ 4, Wnt act 37*, MITF TRPM1 HTS inconclusive and HSF1 activator 24.
